According to PubChem BioAssay AID1159580 (chemical genetic matrix, 2015):
In all, about 5,500 compounds went through this assay and about 2,000 (36%) were called active. About 18% were inconclusive and are not listed. Rule as the data show it: active = normalized growth mostly below about 0.91 (no sharp cut-off); inconclusive = no clear call, values can overlap the other calls; inactive = mostly above about 0.92. The list shows a part of the results.

Test: chemical genetic growth profiling, strain panel (AID 1159580);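 also: tested at 20 µM; growth read once vehicle control cultures reached saturation at 30 °C; 1 = growth at the plate median or of vehicle wells; lower values mean less growth of the strain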
Settings: growth OD

Measured: normalized growth

O=C1C=C2C(=CCOC2O)O1 (stereo unspecified)
inactive: S. cerevisiae deletion strains, locus YLR058C, strain SHM2, active compounds read low 0.927 | S. cerevisiae deletion strains, locus YLR102C, strain apc9, active compounds read low 0.96 | S. cerevisiae deletion strains, locus YLR357W, strain rsc2, active compounds read low 0.862 | S. cerevisiae deletion strains, locus YLR371W, strain rom2, active compounds read low 0.945 | S. cerevisiae deletion strains, locus YML016C, strain PPZ1, active compounds read low 0.953 | S. cerevisiae deletion strains, locus YML032C, strain rad52, active compounds read low 0.92 | S. cerevisiae deletion strains, locus YMR078C, strain ctf18, active compounds read low 0.989 | S. cerevisiae deletion strains, locus YNL250W, strain rad50, active compounds read low 0.903 | S. cerevisiae deletion strains, locus YNL271C, strain bni1, active compounds read low 0.92 | S. cerevisiae deletion strains, locus YNL322C, strain KRE1 (second series), active compounds read low 0.911 | S. cerevisiae deletion strains, locus YOL006C, strain TOP1, active compounds read low 0.632 | S. cerevisiae deletion strains, locus YOL012C, strain htz1 0.714 | S. cerevisiae deletion strains, locus YOL147C, strain pex11, active compounds read low 0.984 | S. cerevisiae deletion strains, locus YOR061W, strain CKA2, active compounds read low 0.929 | S. cerevisiae deletion strains, locus YOR144C, strain elg1, active compounds read low 0.966 | S. cerevisiae deletion strains, locus YOR231W, strain MKK1, active compounds read low 0.877 | S. cerevisiae deletion strains, locus YOR316C, strain cot1, active compounds read low 0.951 | S. cerevisiae deletion strains, locus YPR119W, strain clb2, active compounds read low 0.965 | S. cerevisiae deletion strains, locus YPR167C, strain met16, active compounds read low 0.937
active: S. cerevisiae deletion strains, locus YKL009W, strain mrt4, active compounds read low 0.714 | S. cerevisiae deletion strains, locus YKL068W, active compounds read low 0.904 | S. cerevisiae deletion strains, locus YKL085W, strain MDH1 (second series), active compounds read low 0.868 | S. cerevisiae deletion strains, locus YKL085W, strain MDH1, active compounds read low 0.868 | S. cerevisiae deletion strains, locus YKL160W, strain elf1, active compounds read low 0.736 | S. cerevisiae deletion strains, locus YKL190W, strain CNB1, active compounds read low 0.834 | S. cerevisiae deletion strains, locus YKR001C, strain vps1, active compounds read low 0.541 | S. cerevisiae deletion strains, locus YKR026C, strain gcn3, active compounds read low 0.795 | S. cerevisiae deletion strains, locus YKR091W, strain srl3, active compounds read low 0.885 | S. cerevisiae deletion strains, locus YLL001W, strain dnm1, active compounds read low 0.691 | S. cerevisiae deletion strains, locus YLL026W, active compounds read low 0.769 | S. cerevisiae deletion strains, locus YLL041C, strain sdh2, active compounds read low 0.84 | S. cerevisiae deletion strains, locus YLR027C, strain aat2, active compounds read low 0.727 | S. cerevisiae deletion strains, locus YLR039C, strain RIC1, active compounds read low 0.292 | S. cerevisiae deletion strains, locus YLR113W, strain HOG1, active compounds read low 0.708 | S. cerevisiae deletion strains, locus YLR221C, strain rsa3, active compounds read low 0.716 | S. cerevisiae deletion strains, locus YLR258W, strain gsy2, active compounds read low 0.794 | S. cerevisiae deletion strains, locus YLR262C, strain YPT6 (second series), active compounds read low 0.337 | S. cerevisiae deletion strains, locus YLR262C, strain YPT6, active compounds read low 0.231 | S. cerevisiae deletion strains, locus YLR268W, strain sec22, active compounds read low 0.794 | S. cerevisiae deletion strains, locus YLR320W, strain mms22, active compounds read low 0.701 | S. cerevisiae deletion strains, locus YLR330W, strain CHS5, active compounds read low 0.87 | S. cerevisiae deletion strains, locus YLR342W, strain FKS1 (second series), active compounds read low 0.774 | S. cerevisiae deletion strains, locus YLR342W, strain FKS1, active compounds read low 0.72 | S. cerevisiae deletion strains, locus YLR370C, strain arc18, active compounds read low 0.697 | S. cerevisiae deletion strains, locus YLR384C, strain iki3, active compounds read low 0.789 | S. cerevisiae deletion strains, locus YLR418C, strain cdc73, active compounds read low 0.62 | S. cerevisiae deletion strains, locus YML120C, strain ndi1, active compounds read low 0.76 | S. cerevisiae deletion strains, locus YML124C, strain tub3, active compounds read low 0.918 | S. cerevisiae deletion strains, locus YMR058W, strain fet3, active compounds read low 0.328 | S. cerevisiae deletion strains, locus YMR125W, strain sto1, active compounds read low 0.729 | S. cerevisiae deletion strains, locus YMR129W, active compounds read low 0.836 | S. cerevisiae deletion strains, locus YMR205C, strain PFK2, active compounds read low 0.722 | S. cerevisiae deletion strains, locus YMR223W, strain ubp8, active compounds read low 0.801 | S. cerevisiae deletion strains, locus YMR231W, strain pep5, active compounds read low 0.0886 | S. cerevisiae deletion strains, locus YMR263W, strain SAP30, active compounds read low 0.852 | S. cerevisiae deletion strains, locus YMR307W, strain GAS1, active compounds read low 0.302 | S. cerevisiae deletion strains, locus YNL067W, strain RPL9B, active compounds read low 0.689 | S. cerevisiae deletion strains, locus YNL071W, strain lat1, active compounds read low 0.654 | S. cerevisiae deletion strains, locus YNL128W, strain TEP1, active compounds read low 0.798 | S. cerevisiae deletion strains, locus YNL153C, strain GIM3, active compounds read low 0.664 | S. cerevisiae deletion strains, locus YNL183C, strain NPR1, active compounds read low 0.825 | S. cerevisiae deletion strains, locus YNL209W, strain ssb2, active compounds read low 0.761 | S. cerevisiae deletion strains, locus YNL233W, strain BNI4, active compounds read low 0.81 | S. cerevisiae deletion strains, locus YNL248C, strain rpa49, active compounds read low 0.701 | S. cerevisiae deletion strains, locus YNL298W, strain CLA4, active compounds read low 0.842 | S. cerevisiae deletion strains, locus YNL307C, strain MCK1, active compounds read low 0.748 | S. cerevisiae deletion strains, locus YNL322C, strain KRE1, active compounds read low 0.815 | S. cerevisiae deletion strains, locus YNR049C, strain mso1, active compounds read low 0.812 | S. cerevisiae deletion strains, locus YNR052C, strain pop2, active compounds read low 0.83 | S. cerevisiae deletion strains, locus YOR001W, strain rrp6, active compounds read low 0.638 | S. cerevisiae deletion strains, locus YOR069W, strain VPS5, active compounds read low 0.862 | S. cerevisiae deletion strains, locus YOR070C, strain gyp1, active compounds read low 0.794 | S. cerevisiae deletion strains, locus YOR080W, strain dia2, active compounds read low 0.864 | S. cerevisiae deletion strains, locus YOR083W, strain WHI5, active compounds read low 0.662 | S. cerevisiae deletion strains, locus YOR106W, strain vam3, active compounds read low 0.522 | S. cerevisiae deletion strains, locus YOR136W, strain idh2, active compounds read low 0.896 | S. cerevisiae deletion strains, locus YOR184W, strain ser1, active compounds read low 0.719 | S. cerevisiae deletion strains, locus YOR265W, strain rbl2, active compounds read low 0.792 | S. cerevisiae deletion strains, locus YOR270C, strain vph1, active compounds read low 0.506 | S. cerevisiae deletion strains, locus YOR290C, strain snf2, active compounds read low 0.86 | S. cerevisiae deletion strains, locus YPL051W, strain arl3, active compounds read low 0.607 | S. cerevisiae deletion strains, locus YPL055C, strain LGE1, active compounds read low 0.601 | S. cerevisiae deletion strains, locus YPL078C, strain atp4, active compounds read low 0.615 | S. cerevisiae deletion strains, locus YPL106C, strain sse1, active compounds read low 0.542 | S. cerevisiae deletion strains, locus YPL240C, strain hsp82, active compounds read low 0.852 | S. cerevisiae deletion strains, locus YPL241C, strain CIN2, active compounds read low 0.921 | S. cerevisiae deletion strains, locus YPL256C, strain CLN2, active compounds read low 0.809 | S. cerevisiae deletion strains, locus YPR141C, strain kar3, active compounds read low 0.898 | S. cerevisiae deletion strains, locus YPR163C, strain tif3, active compounds read low 0.823 | S. cerevisiae deletion strains, strain wtn01, active compounds read low 0.76 | S. cerevisiae strains, strain wild type, active compounds read low 0.78
